Results from the supplement of paper PMC12067926.

Key:
Assay in all cases: relative growth (AUC of 72 h growth curve relative to DMSO control, dAUC) (ratio); higher = more growth (less inhibition), active = hit call of the paper
Conditions in all cases: 20 µM;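 active = growth AUC significantly below the DMSO wells by Dunnett test; inactive = the rest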
[1] = test system: Aeromonas 1 (Aeromonas sp. AE235)
Method in brief: (§1)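 Each chemical was tested at 20 µM (1% DMSO) in 96-well plates seeded with a 1:100 dilution of cultures grown to carrying capacity in Luria–Bertani medium. These were isolates from Icelandic stream sediments and Silwood Park soil, as well as whole sediment communities. A plate reader took A600 readings hourly over 72 h, and three biological replicates were averaged. Relative growth (dAUC) is the spline-integrated area under the growth curve relative to the mean of the DMSO controls.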

[2] = test system: Aeromonas 2 (Aeromonas sobria)
Method in brief: as §1

[3] = test system: Aeromonas 3 (Aeromonas popoffii)
Method in brief: as §1

[4] = test system: Argrobacterium 1 (Agrobacterium sp.)
Method in brief: as §1

[5] = test system: Arthrobacter 1 (Arthrobacter humicola)
Method in brief: as §1

[6] = test system: Arthrobacter 2 (Arthrobacter humicola)
Method in brief: as §1

[7] = test system: Arthrobacter 3 (Arthrobacter sp.)
Method in brief: as §1

Community 4 = test system: Community 4
Method in brief: as §1

Community 6 = test system: Community 6
Method in brief: as §1

Compound	relative growth [1]	relative growth [2]	relative growth [3]	relative growth [4]	relative growth [5]	relative growth [6]	relative growth [7]	relative growth (Community 4)	relative growth (Community 6)
CC[C@H]1CCC[C@H](O[C@H]2CC[C@H](N(C)C)[C@@H](C)O2)[C@@H](C)C(=O)C2=C[C@@H]3[C@@H](C=C(C)[C@@H]4C[C@@H](O[C@@H]5O[C@@H](C)[C@H](OC)[C@@H](OC)[C@H]5OC)C[C@@H]34)[C@@H]2CC(=O)O1.CC[C@H]1CCC[C@H](O[C@H]2CC[C@H](N(C)C)[C@@H](C)O2)[C@@H](C)C(=O)C2=C[C@H]3[C@@H]4C[C@H](O[C@@H]5O[C@@H](C)[C@H](OC)[C@@H](OC)[C@H]5OC)C[C@H]4C=C[C@H]3C2CC(=O)O1	0.972 (inactive)	0.977 (inactive)	0.979 (inactive)	1.08 (inactive)	0.832 (inactive)	0.89 (inactive)	0.999 (inactive)	0.855 (inactive)	0.699 (inactive)
CCc1cnc(C2=NC(C)(C(C)C)C(=O)N2)c(C(=O)O)c1 (stereo not drawn)	0.969 (inactive)	0.981 (inactive)	1 (inactive)	0.95 (inactive)	0.895 (inactive)	0.959 (inactive)	0.932 (inactive)	1.03 (inactive)	1.04 (inactive)
O=C(NC(=O)c1c(F)cccc1F)Nc1ccc(Cl)cc1	1.01 (inactive)	1.01 (inactive)	0.986 (inactive)	1.04 (inactive)	0.955 (inactive)	0.985 (inactive)	1.09 (inactive)	0.924 (inactive)	0.996 (inactive)
C#CCN1C(=O)COc2cc(F)c(N3C(=O)C4=C(CCCC4)C3=O)cc21	0.987 (inactive)	0.969 (inactive)	0.982 (inactive)	0.996 (inactive)	1.03 (inactive)	0.974 (inactive)	0.979 (inactive)	0.951 (inactive)	0.959 (inactive)
Fc1ccc([C@]2(Cn3cncn3)O[C@H]2c2ccccc2Cl)cc1 (racemic)	0.946 (inactive)	0.979 (inactive)	0.974 (inactive)	0.985 (inactive)	0.883 (inactive)	0.947 (inactive)	0.856 (inactive)	0.965 (inactive)	1.05 (inactive)
OC(Cc1ccccc1Cl)(Cn1nc[nH]c1=S)C1(Cl)CC1 (stereo not drawn)	0.97 (inactive)	0.986 (inactive)	1.03 (inactive)	1.01 (inactive)	0.952 (inactive)	1.04 (inactive)	1.07 (inactive)	1.01 (inactive)	0.982 (inactive)
O=[N+]([O-])/N=C1\NCCN1Cc1ccc(Cl)nc1	0.99 (inactive)	0.99 (inactive)	0.999 (inactive)	0.959 (inactive)	0.949 (inactive)	1.06 (inactive)	0.929 (inactive)	1.11 (inactive)	1.11 (inactive)
O=C(O)COc1ccc(Cl)cc1Cl	0.976 (inactive)	0.999 (inactive)	0.998 (inactive)	0.944 (inactive)	0.921 (inactive)	0.958 (inactive)	0.969 (inactive)	1.04 (inactive)	1.02 (inactive)
CC(C)OC(=O)C(C(=O)OC(C)C)=C1SCCS1	0.961 (inactive)	0.967 (inactive)	0.993 (inactive)	1.02 (inactive)	1.02 (inactive)	0.922 (inactive)	0.975 (inactive)	0.901 (inactive)	0.886 (inactive)
Fc1ccc(Oc2ccnc3cc(Cl)cc(Cl)c23)cc1	1.01 (inactive)	1.03 (inactive)	1 (inactive)	1.06 (inactive)	0.954 (inactive)	1.1 (inactive)	1.08 (inactive)	0.987 (inactive)	0.935 (inactive)
CCc1cccc(C)c1N(C(=O)CCl)[C@@H](C)COC	1.01 (inactive)	0.962 (inactive)	0.992 (inactive)	1 (inactive)	1.08 (inactive)	0.89 (inactive)	1.02 (inactive)	1.01 (inactive)	0.968 (inactive)
CNC(=O)Oc1cccc(/N=C/N(C)C)c1	1 (inactive)	0.973 (inactive)	0.975 (inactive)	0.977 (inactive)	0.93 (inactive)	0.951 (inactive)	1.1 (inactive)	0.984 (inactive)	0.995 (inactive)
Cc1cccc2sc3nncn3c12	0.985 (inactive)	0.988 (inactive)	1 (inactive)	0.915 (inactive)	0.993 (inactive)	0.932 (inactive)	1.01 (inactive)	0.917 (inactive)	0.96 (inactive)
CCC(=O)Nc1ccc(Cl)c(Cl)c1	0.948 (inactive)	0.953 (inactive)	0.955 (inactive)	0.923 (inactive)	1.12 (inactive)	1 (inactive)	1.02 (inactive)	1.07 (inactive)	1.01 (inactive)
CC1(C)[C@H](C(=O)O[C@H](C#N)c2cccc(Oc3ccccc3)c2)[C@@H]1C=C(Br)Br	1.05 (inactive)	1.04 (inactive)	1.09 (inactive)	1.09 (inactive)	1.16 (inactive)	0.949 (inactive)	0.946 (inactive)	1.01 (inactive)	1.06 (inactive)
COP(=O)(NC(C)=O)SC (stereo not drawn)	1.02 (inactive)	0.995 (inactive)	0.998 (inactive)	1.03 (inactive)	0.984 (inactive)	0.906 (inactive)	1.05 (inactive)	1.01 (inactive)	0.892 (inactive)
Cc1cc(C(F)(C(F)(F)F)C(F)(F)F)ccc1NC(=O)c1cccc(I)c1C(=O)NC(C)(C)CS(C)(=O)=O	0.939 (inactive)	0.974 (inactive)	1.41	0.695 (active)	0.792 (inactive)	1.02 (inactive)	0.822 (inactive)	0.805 (inactive)	0.894 (inactive)
CN1COCN(Cc2cnc(Cl)s2)/C1=N\[N+](=O)[O-]	0.991 (inactive)	0.983 (inactive)	0.984 (inactive)	1.04 (inactive)	1.04 (inactive)	1.02 (inactive)	1.13 (inactive)	1.04 (inactive)	0.963 (inactive)
COCC(C)N(C(=O)CCl)c1c(C)csc1C (stereo not drawn)	0.991 (inactive)	0.984 (inactive)	0.964 (inactive)	1.02 (inactive)	0.907 (inactive)	0.814 (inactive)	1.05 (inactive)	0.913 (inactive)	0.975 (inactive)
CNC(=O)c1cc(C#N)cc(C)c1NC(=O)c1cc(Br)nn1-c1ncccc1Cl	0.986 (inactive)	0.95 (inactive)	1.01 (inactive)	1.03 (inactive)	1 (inactive)	0.967 (inactive)	0.99 (inactive)	0.903 (inactive)	0.946 (inactive)
CC(COc1ccc(Oc2ccccc2)cc1)Oc1ccccn1 (stereo not drawn)	1.04 (inactive)	0.997 (inactive)	1.08 (inactive)	1.09 (inactive)	1.11 (inactive)	0.937 (inactive)	0.925 (inactive)	1.08 (inactive)	1.07 (inactive)
CCSC(C)CC1CC(=O)C(/C(CC)=N/OC/C=C/Cl)=C(O)C1 (mixture of isomers)	0.981 (inactive)	0.969 (inactive)	0.986 (inactive)	1.01 (inactive)	0.93 (inactive)	0.987 (inactive)	0.986 (inactive)	1.09 (inactive)	1.01 (inactive)
O=C1C2(Cl)C3(Cl)C4(Cl)C(Cl)(Cl)C5(Cl)C3(Cl)C1(Cl)C5(Cl)C24Cl (stereo not drawn)	0.934 (inactive)	0.817 (active)	0.99 (inactive)	1.03 (inactive)	0.00606 (active)	0.00565 (active)	0.0264 (active)	0.858 (inactive)	0.811 (inactive)
OC(Cn1cncn1)(c1ccc(F)cc1)c1ccccc1F (stereo not drawn)	0.996 (inactive)	1.04 (inactive)	1.01 (inactive)	1.02 (inactive)	0.835 (inactive)	1.11 (inactive)	1.04 (inactive)	1.08 (inactive)	1.07 (inactive)
CCCCN(CCCC)SN(C)C(=O)Oc1cccc2c1OC(C)(C)C2	1.06 (inactive)	1.03 (inactive)	1.05 (inactive)	1.07 (inactive)	1.23 (inactive)	0.838 (inactive)	0.966 (inactive)	0.917 (inactive)	0.92 (inactive)
CCCCC(C#N)(Cn1cncn1)c1ccc(Cl)cc1 (stereo not drawn)	0.946 (inactive)	0.901 (inactive)	0.979 (inactive)	1.07 (inactive)	0.975 (inactive)	0.849 (inactive)	0.841 (inactive)	0.921 (inactive)	0.931 (inactive)
CCOC(=O)CC(SP(=S)(OC)OC)C(=O)OCC (stereo not drawn)	1.06 (inactive)	0.992 (inactive)	1.02 (inactive)	1.01 (inactive)	1.22 (inactive)	1.05 (inactive)	0.98 (inactive)	1.15 (inactive)	1.09 (inactive)
